Test results published in PubChem BioAssay AID1159580 (chemical genetic matrix, 2015).
The campaign covered roughly 5,500 compounds. About 2,000 (36%) were called active. Roughly 18% stayed inconclusive and do not appear here. Cut-off read from the data, not from the text of the source: active = normalized growth mostly below about 0.91 (no sharp cut-off); inconclusive = no clear call, values can overlap the other calls; inactive = mostly above about 0.92. The list shows a part of the results.

Assay: chemical genetic growth profiling, strain panel (AID 1159580);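 note: tested at 20 µM; growth read once vehicle control cultures reached saturation at 30 °C; 1 = growth at the plate median or of vehicle wells; lower values mean less growth of the strain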
Settings: S. cerevisiae deletion strains, growth OD

Measured: normalized growth

c1ccc2nc(N3CCNCC3)ccc2c1
inactive: locus YAL013W, strain DEP1, hits give low values 0.992 | locus YAL021C, strain ccr4, hits give low values 0.997 | locus YAL026C, strain drs2, hits give low values 0.989 | locus YAL030W, strain snc1, hits give low values 0.999 | locus YAL040C, strain CLN3, hits give low values 1.02 | locus YBL061C, strain skt5, hits give low values 1.01 | locus YBR009C, strain hhf1, hits give low values 1.01 | locus YBR023C, strain chs3, hits give low values 1.01 | locus YBR171W, strain sec66, hits give low values 0.985 | locus YBR231C, strain swc5, hits give low values 1.02 | locus YBR279W, strain paf1, hits give low values 1.01 | locus YCL011C, strain gbp2, hits give low values 0.97 | locus YCL016C, strain dcc1, hits give low values 1.01 | locus YCL061C, strain MRC1 (second series), hits give low values 1 | locus YCL061C, strain MRC1, hits give low values 0.981 | locus YCL069W, strain vba3, hits give low values 0.982 | locus YCR088W, strain abp1, hits give low values 0.984 | locus YDL005C, strain med2, hits give low values 1.01 | locus YDL040C, strain nat1, hits give low values 1.01 | locus YDR001C, strain nth1, hits give low values 0.982 | locus YDR069C, strain doa4, hits give low values 0.975 | locus YDR137W, strain rgp1, hits give low values 1.09 | locus YDR159W, strain sac3, hits give low values 0.985 | locus YDR195W, strain ref2 1.01 | locus YDR297W, strain sur2, hits give low values 1 | locus YDR334W, strain swr1, hits give low values 1.01 | locus YDR335W, strain msn5, hits give low values 1 | locus YDR363W, strain ESC2, hits give low values 0.97 | locus YDR392W, strain spt3, hits give low values 0.976 | locus YEL003W, strain gim4, hits give low values 0.971 | locus YEL037C, strain rad23, hits give low values 0.987 | locus YEL061C, strain CIN8 (second series), hits give low values 0.988 | locus YER002W, strain NOP16, hits give low values 1.03 | locus YER015W, strain faa2, hits give low values 0.995 | locus YER016W, strain bim1, hits give low values 1.01 | locus YER111C, strain swi4, hits give low values 0.99 | locus YER155C, strain BEM2 (second series), hits give low values 0.957 | locus YFR010W, strain ubp6, hits give low values 0.985 | locus YGL167C, strain pmr1, hits give low values 1.01 | locus YGL173C, strain kem1, hits give low values 1.01 | locus YGL227W, strain vid30, hits give low values 0.979 | locus YGL240W, strain doc1, hits give low values 0.998 | locus YGL253W, strain hxk2, hits give low values 1.01 | locus YGR078C, strain PAC10, hits give low values 1.01 | locus YHR013C, strain ard1, hits give low values 0.966 | locus YHR027C, strain rpn1, hits give low values 1.01 | locus YHR030C, strain SLT2, hits give low values 0.982 | locus YHR079C, strain IRE1, hits give low values 0.993 | locus YHR142W, strain chs7, hits give low values 0.968 | locus YJL092W, strain hpr5, hits give low values 0.978 | locus YJL095W, strain BCK1 (second series), hits give low values 1.01 | locus YJL095W, strain BCK1, hits give low values 0.999 | locus YJL115W, strain asf1, hits give low values 0.994 | locus YJL129C, strain trk1, hits give low values 0.947 | locus YJL154C, strain vps35, hits give low values 0.977 | locus YJL164C, strain tpk1, hits give low values 1.01 | locus YJL166W, strain qcr8, hits give low values 1.01 | locus YJL187C, strain SWE1, hits give low values 1 | locus YJR066W, strain TOR1, hits give low values 0.962 | locus YKL160W, strain elf1, hits give low values 1 | locus YKR026C, strain gcn3, hits give low values 0.981 | locus YKR091W, strain srl3, hits give low values 1 | locus YLL001W, strain dnm1, hits give low values 1.01 | locus YLL026W, hits give low values 1 | locus YLL041C, strain sdh2, hits give low values 1.01 | locus YLR027C, strain aat2, hits give low values 1 | locus YLR113W, strain HOG1, hits give low values 1.01 | locus YLR221C, strain rsa3, hits give low values 1 | locus YLR258W, strain gsy2, hits give low values 1.01 | locus YLR262C, strain YPT6 (second series), hits give low values 1.03 | locus YLR320W, strain mms22, hits give low values 1.02 | locus YLR342W, strain FKS1, hits give low values 1.02 | locus YLR357W, strain rsc2, hits give low values 1.04 | locus YLR370C, strain arc18, hits give low values 1.01 | locus YLR384C, strain iki3, hits give low values 1.01 | locus YML120C, strain ndi1, hits give low values 1 | locus YMR058W, strain fet3, hits give low values 0.989 | locus YMR125W, strain sto1, hits give low values 0.99 | locus YMR129W, hits give low values 0.99 | locus YMR205C, strain PFK2, hits give low values 1 | locus YMR231W, strain pep5, hits give low values 1.01 | locus YMR307W, strain GAS1, hits give low values 1.01 | locus YNL071W, strain lat1, hits give low values 0.999 | locus YNL128W, strain TEP1, hits give low values 1.01 | locus YNL153C, strain GIM3, hits give low values 0.958 | locus YNL175C, strain NOP13, hits give low values 1.02 | locus YNL183C, strain NPR1, hits give low values 0.95 | locus YNL197C, strain WHI3, hits give low values 0.998 | locus YNL209W, strain ssb2, hits give low values 0.998 | locus YNL224C, strain SQS1, hits give low values 1.01 | locus YNL248C, strain rpa49, hits give low values 0.996 | locus YNL322C, strain KRE1 (second series), hits give low values 1 | locus YNR049C, strain mso1, hits give low values 1 | locus YOR001W, strain rrp6, hits give low values 0.995 | locus YOR070C, strain gyp1, hits give low values 1 | locus YOR080W, strain dia2, hits give low values 1 | locus YOR083W, strain WHI5 (second series), hits give low values 1.02 | locus YOR083W, strain WHI5, hits give low values 1.01 | locus YOR106W, strain vam3, hits give low values 1.01 | locus YOR231W, strain MKK1, hits give low values 0.99 | locus YOR265W, strain rbl2, hits give low values 1 | locus YOR270C, strain vph1, hits give low values 0.987 | locus YOR290C, strain snf2, hits give low values 0.975 | locus YPL051W, strain arl3, hits give low values 1.02 | locus YPL055C, strain LGE1, hits give low values 0.988 | locus YPL078C, strain atp4, hits give low values 0.984 | locus YPL106C, strain sse1, hits give low values 1 | locus YPL240C, strain hsp82, hits give low values 1.01 | locus YPL256C, strain CLN2, hits give low values 0.988
